From PubChem BioAssay
POLB inh – qHTS Assay for Inhibitors of DNA Polymerase Beta. AID 485314, 2010. Potency, µM (series often up to 114 µM), without a hit: top-dose activity change, negative = inhibition, usual class: inhibitors. actives 1.3% (n = 340,000). Pol beta primer extension/strand displacement, fluorescence kinetic; also: potency is read from the fitted curve at half-maximal effect; % is scaled to controls: 0 for no effect and ±100 for the full control effect
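Pol beta (10 nM) and compounds were preincubated 15 min at room temperature, then 50 nM substrate (final) started primer extension/strand displacement. Reads were taken at 0 and 10 min; concentration-response data were fitted to a four-parameter Hill equation.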
FEN1 inh – qHTS Assay for the Inhibitors of Human Flap endonuclease 1 (FEN1) | Recombinant FEN1 flap cleavage, fluorescence, 15 min | AID 588795, 2011 | Potency, µM (top dose mostly 114 µM), without a hit: top-dose activity change, negative = inhibition, usual class: inhibitors | actives 0.35% (n = 390,000); also: potency is read from the fitted curve at half-maximal effect; % is scaled to controls: 0 for no effect and ±100 for the full control effect; nearly all actives have a fitted effect of over 65% in size
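Quantitative HTS format: each compound was titrated, incubated with 10 nM nuclease for 15 min at room temperature, then challenged with flap substrate at 50 nM final. Signal change over 15 min gave concentration–effect curves.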
POLI inh – qHTS for Inhibitors of Polymerase Iota; actives 1% (n = 390,000); Pol iota fluorescent replication assay, 10 min; AID 588590, 2011; DNA polymerase iota (Homo sapiens), Q9UNA4; Potency, µM (highest dose often 115 µM), inactives show at the top dose activity, negative = inhibition, hits mostly inhibitors; also: potency is read from the fitted curve at half-maximal effect
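Pol iota at 10 nM preincubated 15 min with compounds at room temperature; reaction started with fluorescent substrate, 50 nM final. Fluorescence read kinetically at 0 and 10 min; buffer-only wells as negative control.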
Pol kappa inh – qHTS for Inhibitors of Polymerase Kappa | purified Pol kappa, fluorescent DNA synthesis assay, 10 min | Potency, µM (series often up to 107 µM), without a hit: at the highest dose activity, negative = inhibition, actives largely listed as inhibitors | actives 0.53% (n = 400,000); also: potency is read from the fitted curve at half-maximal effect; % is scaled to controls: 0 for no effect and ±100 for the full control effect
Target sequence (Q9UBT6 whole entry, looked up): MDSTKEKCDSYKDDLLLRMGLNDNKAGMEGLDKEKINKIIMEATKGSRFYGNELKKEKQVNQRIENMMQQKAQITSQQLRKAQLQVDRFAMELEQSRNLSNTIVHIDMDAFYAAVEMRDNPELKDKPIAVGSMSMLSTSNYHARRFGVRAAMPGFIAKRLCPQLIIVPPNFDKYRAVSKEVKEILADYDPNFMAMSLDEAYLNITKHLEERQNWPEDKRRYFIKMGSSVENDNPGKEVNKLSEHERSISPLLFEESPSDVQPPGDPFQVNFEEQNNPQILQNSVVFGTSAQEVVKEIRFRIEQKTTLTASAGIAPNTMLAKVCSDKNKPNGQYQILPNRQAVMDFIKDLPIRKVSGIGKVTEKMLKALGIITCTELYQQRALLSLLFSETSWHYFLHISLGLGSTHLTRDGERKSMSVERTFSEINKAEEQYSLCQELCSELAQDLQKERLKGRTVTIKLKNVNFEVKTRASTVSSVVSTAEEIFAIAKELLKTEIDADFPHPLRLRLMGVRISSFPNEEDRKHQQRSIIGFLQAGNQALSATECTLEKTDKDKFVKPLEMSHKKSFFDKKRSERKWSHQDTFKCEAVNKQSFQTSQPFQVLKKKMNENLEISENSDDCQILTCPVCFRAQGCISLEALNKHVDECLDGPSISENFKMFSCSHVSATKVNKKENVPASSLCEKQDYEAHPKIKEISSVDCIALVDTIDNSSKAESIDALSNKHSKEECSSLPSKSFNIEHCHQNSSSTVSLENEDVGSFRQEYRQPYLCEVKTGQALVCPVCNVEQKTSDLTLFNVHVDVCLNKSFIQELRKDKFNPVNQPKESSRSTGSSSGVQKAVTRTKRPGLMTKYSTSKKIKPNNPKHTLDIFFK
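Activity was followed as the change in fluorescence between reads at 0 and 10 min after starting the reaction with 50 nM substrate. Beforehand, 10 nM polymerase had been preincubated with compound for 15 min at room temperature.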
Pol eta inh – qHTS for Inhibitors of Polymerase Eta; AID 588591, 2011; DNA polymerase eta (Homo sapiens), Q9Y253; Potency, µM (series often up to 114 µM), for the others: at the top dose activity change, negative = inhibition, hits mostly inhibitors; actives 1.2% (n = 390,000); recombinant Pol eta, fluorescent DNA replication assay; also: potency is read from the fitted curve at half-maximal effect; % is scaled to controls: 0 for no effect and ±100 for the full control effect
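Pol eta (10 nM) was preincubated with compounds for 15 min at room temperature, after which fluorescent replication substrate (50 nM final) was added to start the reaction. Fluorescence was read kinetically at 0 and 10 min.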
PI5P4K alpha inh – qHTS for Inhibitors of phosphatidylinositol 5-phosphate 4-kinase (PI5P4K). Phosphatidylinositol 5-phosphate 4-kinase type-2 alpha (Homo sapiens), P48426. PI5P4Kalpha enzyme, ADP-Glo luminescence, 60 min; active compounds read low. max response, %. actives 1.2% (n = 330,000). AID 652105, 2013; active = max response of -50% or lower; inconclusive = between -30% and -50%; inactive = -30% or higher; also: value at the top dose of about 77 µM; % is scaled to controls: 0 for no effect and ±100 for the full control effect
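ADP-Glo luminescence end-point after a 60 min room-temperature kinase reaction. PI5P4Kalpha and substrate in HEPES pH 7.4 buffer with EGTA, 0.1% CHAPS and 5% DMSO; ATP at 5 microM final.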
Starred values were filed as active, the others as inactive; ! = not active in a repeat; [ ] = dose if it differs, or a comment. This is a sample that favours compounds with a hit; in the whole collection about 2.8% have one here. Unless noted, calls follow the shape of the dose curve; as a rule, active = well fitted curve in the direction sought with a large enough effect; inconclusive = small, poorly fitted or top-dose-only effect, or another doubt; inactive = no such curve, though single readings can be large; an effect the other way counts as inactive or inconclusive.

`Cc1ccc(C)c(N2CCN(S(=O)(=O)c3ccc4[nH]c(=O)ccc4c3)CC2)c1` gave POLB inh 28µM*, FEN1 inh 2%, POLI inh inconclusive, Pol kappa inh -1%, Pol eta inh inconclusive and PI5P4K alpha inh -17.
Screening Cc1cc(C)c2c(=O)n(CC(=O)Nc3cccc(Cl)c3C)sc2n1 returned POLB inh -9%, FEN1 inh inconclusive, POLI inh inconclusive, Pol kappa inh -2%, Pol eta inh 7% and PI5P4K alpha inh -87*.
CCCN1C(=O)c2ccccc2NC1c1ccc(OC)c(COc2ccc([N+](=O)[O-])cc2)c1 (centres undefined) was read as FEN1 inh -20%, POLI inh 8% and Pol kappa inh 5%.
`O=C(N/N=C/c1ccc(OC(=O)c2ccccc2)cc1)c1cccnc1` gave POLB inh 50µM*, FEN1 inh -28%, POLI inh inconclusive, Pol kappa inh -33%, Pol eta inh inconclusive and PI5P4K alpha inh -10.
For Cc1cc(NC(=O)CS(=O)(=O)c2ccc(Cl)cc2)no1 the results were POLB inh 1%, FEN1 inh -2%, POLI inh -5%, Pol kappa inh 4%, Pol eta inh -11% and PI5P4K alpha inh -2.
For Clc1ccc(OCc2nc(-c3ccc(-n4cccc4)cc3)no2)cc1 the results were POLB inh 0%, FEN1 inh -9%, POLI inh 89µM*, Pol kappa inh -22% and Pol eta inh -9%.
`Nn1cnnc1N/N=C/c1ccc(F)cc1` gave POLB inh -5%, FEN1 inh inconclusive, POLI inh 16µM*, Pol kappa inh 6%, Pol eta inh -13% and PI5P4K alpha inh -3.
N#CCC(N)=C(C#N)C#N was read as POLB inh 29%, FEN1 inh -5%, POLI inh -19%, Pol kappa inh -3%, Pol eta inh 6% and PI5P4K alpha inh -76*.
Screening c1ccc(CNc2ncnc3c2ncn3Cc2ccccc2)cc1 returned FEN1 inh -23%, POLI inh inconclusive and Pol kappa inh -25%.
`CCC(C)COC(c1ccccc1)(c1ccccc1)C(Oc1nc(C)cc(C)n1)C(=O)O` (centres undefined) gave POLB inh 0%, FEN1 inh 10%, POLI inh 79µM*, Pol kappa inh -16%, Pol eta inh 9% and PI5P4K alpha inh -2.
`CCn1cc(C(=O)NC2CCCCCC2)c(=O)c2ccc(C)nc21` gave POLB inh 44%, FEN1 inh 17%, POLI inh 10%, Pol kappa inh -16%, Pol eta inh -4% and PI5P4K alpha inh 6.
COc1ccc(NC(=O)c2ccc3c(SCC(=O)O)c4c(nc3c2)CCCC4)cc1OC was read as POLB inh 3%, FEN1 inh 9%, POLI inh 2%, Pol kappa inh -6% and Pol eta inh -10%.
`O=C(Oc1csc(=S)n1C(=O)c1ccccc1)c1ccccc1` gave POLB inh 5%, FEN1 inh -19%, POLI inh 15%, Pol kappa inh -29%, Pol eta inh -1% and PI5P4K alpha inh -75*.
For O=C1NC(=S)N/C1=C/c1ccc2c(c1)OCO2 the results were POLB inh 26%, FEN1 inh -14%, POLI inh -24%, Pol kappa inh -6%, Pol eta inh -4% and PI5P4K alpha inh 3.
For COC(=O)c1cc(=O)c(O)c2c(O)c(O)ccc2c1 the results were Pol kappa inh 1.1µM*.
Screening COc1cccc(CNC(=O)C2CCN(c3ncnc4c3nc3n4CCCCC3)CC2)c1 returned POLB inh 100µM*!, FEN1 inh -15%, POLI inh inconclusive, Pol kappa inh -21%, Pol eta inh -3% and PI5P4K alpha inh -2.
Screening Clc1cccc(-c2ccc(CNCCSc3nnnn3-c3ccccc3)o2)c1 returned POLB inh -13%, FEN1 inh 4%, POLI inh 4%, Pol kappa inh -14% and Pol eta inh inconclusive.
`CC(C)(C)c1csc(NC(=O)Cc2cccs2)n1` gave POLB inh 22µM*, FEN1 inh 1%, POLI inh 72%, Pol kappa inh -16%, Pol eta inh -28% and PI5P4K alpha inh inconclusive.
For O=C1OCC/C1=C\NCCCN/C=C1\CCOC1=O the results were Pol eta inh -5% and PI5P4K alpha inh -6.
`CCOc1ccc(S(=O)(=O)Nc2cc(NS(=O)(=O)c3ccc(OCC)cc3)cc(C(=O)O)c2)cc1` gave FEN1 inh -10%, POLI inh inconclusive, Pol kappa inh 79µM*, Pol eta inh 25µM* and PI5P4K alpha inh -25.
Screening CC(C)CN1CCC2(CC1)CCN(C(=O)c1cnccn1)CC2 returned Pol kappa inh 0%[60.1 µM].
O=C1NC(=S)S/C1=C/c1ccc(Oc2cnccn2)cc1 was read as POLB inh -2%, FEN1 inh 2%, POLI inh 9%, Pol kappa inh 4%, Pol eta inh -15% and PI5P4K alpha inh -78*.
For COc1ccc(/C=C2/SC(=S)N(NS(=O)(=O)c3ccccc3)C2=O)cc1 the results were POLB inh 3%, FEN1 inh 5%, POLI inh 76%, Pol kappa inh -16%, Pol eta inh 89µM* and PI5P4K alpha inh inconclusive.
For COc1ccc(/C=C2\SC(=Nc3ccccc3OC)NC2=O)cc1 the results were POLB inh 5%, FEN1 inh -2%, POLI inh inconclusive, Pol kappa inh 2%, Pol eta inh 79µM* and PI5P4K alpha inh 2.
Screening Cc1cc(C)c2nc3s/c(=C/c4ccccc4)c(=O)n3c2c1 returned POLB inh -1%.
`O=C(Cn1cc(C(=O)c2ccco2)c2ccccc21)NC1CC1` gave POLB inh 10%, FEN1 inh -4%, POLI inh 170%, Pol kappa inh -3%, Pol eta inh -13% and PI5P4K alpha inh 2.
